Screens as filed in PubChem.
Compounds with a hit are over-represented: about 0.34% of the library has one in this group of screens.
Epigenetic reg = derepresses silenced GFP reporter in murine cells | murine LDR cells, GFP reporter derepression, 30 h | Potency, µM (titrated, usually from 53.9 µM), for the others: at the highest dose GFP activation, actives largely listed as activators | 280,000 compounds, 0.2% hits; also: % of control where 0% means no effect; nearly all actives have a fitted effect of over 60% in size
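Readout is the number of GFP-expressing murine LDR cells, counted by cytometry following washing. Cells were treated with compound for 30 h at 37 C; the stably integrated CMV-GFP locus is normally silent.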
Vif-A3F inh = inhibitors of Vif-A3F interaction; HeLa A3F-eYFP + Vif (tagged APOBEC3F with the HIV-1 protein that degrades it), YFP fluorescence increase; Potency, µM (series often up to 46.1 µM), without a hit: at the top dose activity, negative = active; 390,000 compounds, 0.2% hits; AID 602313; also: % of control where 0% means no effect; nearly all actives have a fitted effect of over 65% in size
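Fluorescence increase (Ex 488/Em 500-530) after overnight compound treatment at 37 deg C flags inhibition of Vif-driven A3F-eYFP loss in stable HeLa A3F-eYFP/Vif cells seeded overnight beforehand.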
Vif-APOBEC3G blk = blocks the Vif interaction with human APOBEC3G; HeLa A3G-eYFP + Vif (tagged APOBEC3G with the HIV-1 protein that degrades it), YFP fluorescence, overnight; Q9HC16; AID 602310; 410,000 compounds, 0.076% hits; Potency, µM (doses to about 46.1 µM), for inactives: at the top dose activity, negative = active, hits mostly inhibitors; also: % is scaled to controls: 0 for no effect and ±100 for the full control effect; nearly all actives have a fitted effect of over 60% in size
Target sequence (Q9HC16 whole entry, looked up): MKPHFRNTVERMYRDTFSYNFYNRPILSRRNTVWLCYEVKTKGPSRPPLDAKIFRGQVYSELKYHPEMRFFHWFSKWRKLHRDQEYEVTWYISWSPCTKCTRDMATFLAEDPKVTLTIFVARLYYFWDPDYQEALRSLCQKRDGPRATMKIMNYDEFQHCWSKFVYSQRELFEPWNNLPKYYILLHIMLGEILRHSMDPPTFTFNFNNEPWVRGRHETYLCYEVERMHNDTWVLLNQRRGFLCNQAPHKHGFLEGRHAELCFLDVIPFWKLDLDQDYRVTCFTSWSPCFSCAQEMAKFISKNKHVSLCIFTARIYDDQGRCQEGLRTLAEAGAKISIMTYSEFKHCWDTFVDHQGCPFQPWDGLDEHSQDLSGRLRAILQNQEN
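Read-out is eYFP fluorescence (Ex 488/Em 500-530) from Vif-expressing HeLa A3G-eYFP cells; more signal means A3G escaped Vif-mediated degradation. Cells plated overnight, compound pinned in, incubated overnight at 37 deg C.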
* marks the source's active call; other numbers are inactive results; u = inconclusive; x = not tested or not shown. Calls follow the shape of the dose curve; as a rule, active = well fitted curve in the direction sought with a large enough effect; inconclusive = small, poorly fitted or top-dose-only effect, or another doubt; inactive = no such curve, though single readings can be large; an effect the other way counts as inactive or inconclusive. Potency is read from the fitted curve at half-maximal effect.

SMILES | Epigenetic reg | Vif-A3F inh | Vif-APOBEC3G blk
Cc1ccc(NC(=O)c2ccc(NCC3CCCO3)c([N+](=O)[O-])c2)cc1Cl (stereo not given) | u | 11µM* | -26%
O=C(CSc1cn(CC(=O)N2CCCCC2)c2ccccc12)NCc1ccc(F)cc1 | 2% | 3% | 1%
O=S1(=O)CCOC[C@H](c2ccccc2)N1Cc1ccc(Cl)c(Cl)c1 | x | x | -2%
Cc1cc(C)cc(NC(=O)/C=C/c2ccc([N+](=O)[O-])s2)c1 | 8% | 11µM* | u
Cc1ccc(/C=C(\C#N)C(=O)Nc2c(C)cccc2C)s1 | -4% | -17% | -1%
Cc1n[nH]c(C)c1N1C(=O)c2cccc3c(N4CCCCCC4)ccc(c23)C1=O | 57% | u | u
CCCC[n+]1ccn(-c2nc3ccccc3nc2[N-]S(=O)(=O)c2cccs2)c1 | 10µM* | -14% | 0%
CCN1C(=O)/C(=C/C=C2/SCCN2C)SC1=S | -1% | u | u
CC(=O)c1cc(-c2ccc(F)cc2)n(CCC(=O)Nc2nc3ccc(C)cc3s2)c1C | 4% | -12% | 3%
CC(C)COCc1ccc(O)c2ncccc12 | u | -22% | 1%
COc1cc2c(NC3CCN(C(C)C)CC3)nc(N3CCCN(C)CC3)nc2cc1OCCCN(C)C | x | x | -5%
C=CCn1c(SCC(=O)N(C)C)nc2sc3c(c2c1=O)CCC3 | x | 4% | 4%
CCCN(CCC)CC(O)Cn1cc(/C=C/C(=O)c2ccccc2)c2ccccc21 (stereo not given) | 2% | -10% | -15%
CC1CCCCN1C(=O)Cn1c(SCC(=O)N(C)c2ccccc2)nc2ccccc21 (stereo not given) | -7% | -7% | 4%
CC(C)c1cnc2c(c1SCC(=O)c1ccccc1)c(=O)n(C)c(=O)n2C | -2% | -6% | -1%
CCCCC(=O)Nc1sc2c(c1C(=O)OCC)CCC(C=O)=C2Cl | 11µM* | x | x
O=c1n(Cc2ccc([N+](=O)[O-])cc2)c2ccccc2c2nc(-c3ccccc3)nn12 | -2% | 0% | 5%
Cc1cc(C)nc(Nc2nc(C(N)Cc3ccccc3)cs2)n1 (stereo not given) | x | x | 4.5µM*
COc1ccc(-c2cc(C(C)=O)c(C)n2CCC(=O)Nc2cccc(C)c2C)cc1 | 11% | -2% | -3%
Cc1sc2cc3c(c(C(=O)c4ccccc4)[n+]2c1C)-c1cccc2cccc-3c12 | -1% | 17% | -9%
O=C1N/C(=C/c2cccs2)C(=O)N1Cc1ccccc1F | 1% | -27% | 0%
Cc1cccc(NC(=O)N2CC=C(c3c[nH]c4ccccc34)CC2)c1C | u | 11µM* | u
Fc1ccc(Nc2ncnc3c2nc2n3CCCCC2)c(F)c1 | -1% | 1% | 2%
O=C1c2ccccc2C(=O)c2c(/C=C/N3CCCCC3)ccnc21 | x | 22µM* | u
N#Cc1c(N)n(Cc2ccccc2)c(=O)c2cc([N+](=O)[O-])ccc12 | x | 3% | -22%
SMILES | Epigenetic reg | Vif-A3F inh | Vif-APOBEC3G blk
C=C[C@@H]1CN2CC[C@@H]1C[C@@H]2[C@H](O)c1ccnc2ccc(OC)cc12 | 0% | x | x
N=c1n(CCO)c2ccccc2n1Cc1ccc(Cl)cc1 | -4% | 0% | 0%
Cc1ccc2c(CNCc3ccc(C)o3)c(C(=O)O)n(Cc3ccccc3C)c2c1 | 3% | 0% | 0%
C(=C\c1ccnc2ccccc12)/c1cccnc1 | x | x | -3%
O=c1c2ccc([N+](=O)[O-])c3cccc(c32)c2nc3ccccc3n12 | 5% | x | x
CC1C/C(=C/c2cccn2C)C(=O)/C(=C/c2cccn2C)C1 (stereo not given) | 11µM* | u | u
Cc1ccc(OCc2nc(-c3ccc(C(=O)NCCc4ccc(S(N)(=O)=O)cc4)cc3)oc2C)cc1 | 0% | -4% | -2%
CC(C)(C)n1ncc2c(=O)n(Cc3cccc(Oc4ccccc4)c3)cnc21 | x | x | 3%
O=C1/C(=C/c2c[nH]c3ccccc23)CCC/C1=C\c1c[nH]c2ccccc12 | u | 22µM* | u
CCN(CC)c1ccc(C=NNc2ccc([N+](=O)[O-])cn2)cc1 | x | 3.5µM* | u
CCc1ccc(C2=NN(S(C)(=O)=O)C(c3cccs3)C2)cc1 (stereo not given) | 18µM* | u | u
COc1ccc2cc(C#N)c(SCC(=O)Nc3nonc3C)nc2c1 | x | -8% | -1%
CCOC(=O)c1nn(-c2ccc(Cl)cc2Cl)c(=N)c(C#N)c1C | 11µM* | x | x
